In the library only some 14% were active in any assay of this set; here they are far more common.
AID923 – qHTS Assay for Allosteric/Competitive Inhibitors of Caspase-1: Spectroscopic Profiling in AFC Spectral Region. Potency, µM (series often up to 57.5 µM), for the others: top-dose fluorescence increase, most hits filed as activators. 75,000 compounds, 1.1% hits. compound fluorescence, AFC spectral region (405/520 nm); also: potency is read from the fitted curve at half-maximal effect; 0% is about no effect
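Titrations up to 57 uM read every 20 sec for 3 min (405/520 nm) with 50 nM caspase 1 and 5 uM Ac-WEHD-AFC, pH 7.5 HEPES buffer. Fluorescence-vs-time intercept gave baseline, scaled against on-plate AFC standard.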
CRE Fsk mod – Cell signaling CRE-BLA (Fsk stim). Potency, µM (doses to about 38.2 µM), for the others: at the top dose activity change, negative = inhibition, hits mostly activators. 71,000 compounds, 2.5% hits. CHO CRE-bla reporter (cAMP response element driving beta-lactamase), forskolin EC10, beta-lactamase ratio; active = well fitted activation curve with a large enough effect in the signal ratio, with a control signal flat, not every such curve was filed as active; inconclusive = small, poorly fitted or top-dose-only effect, or effect the other way, or a change in a side signal; the % refers to the signal ratio; also: potency is read from the fitted curve at half-maximal effect; % of control where 0% means no effect
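The 460nm/530nm emission ratio after CCF4 loading defined %Activity, from which AC50 values were obtained. CRE-bla CHO cells received compound dilution series together with an EC10 level of NKH 477 for 3 hours at 37 degrees Celsius.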
HADH2 inhib – qHTS Assay for Inhibitors of HADH2 (Hydroxyacyl-Coenzyme A Dehydrogenase, Type II); 3-hydroxyacyl-CoA dehydrogenase type-2 (Homo sapiens), Q99714; recombinant HADH2, NADH fluorescence, beta-hydroxybutyryl-CoA; Potency, µM (top dose mostly 57.1 µM), for inactives: at the top dose activity change, negative = inhibition, usual class: inhibitors; 73,000 compounds, 3.4% hits; AID 886, 2007; also: potency is read from the fitted curve at half-maximal effect; % is scaled to controls: 0 for no effect and ±100 for the full control effect; nearly all actives have a fitted effect of over 60% in size
Target sequence (Q99714 whole entry, looked up, one chain of several): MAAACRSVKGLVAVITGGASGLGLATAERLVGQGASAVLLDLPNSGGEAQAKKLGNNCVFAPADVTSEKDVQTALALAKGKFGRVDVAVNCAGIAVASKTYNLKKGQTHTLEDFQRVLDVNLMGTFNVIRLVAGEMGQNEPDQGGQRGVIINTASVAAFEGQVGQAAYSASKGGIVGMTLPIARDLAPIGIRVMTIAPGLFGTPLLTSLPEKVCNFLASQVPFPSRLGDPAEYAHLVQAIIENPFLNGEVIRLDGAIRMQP
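Read-out: 360 nm excitation, 450 nm emission, kinetic over 4 min. Conditions: His-tagged human HADH2 20 nM, pH 9.0 Tris with Tween-20, 1 mM NAD+, 90 uM beta-hydroxybutyryl-CoA.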
HSD17B inhib – qHTS Assay for Inhibitors of HSD17B4, hydroxysteroid (17-beta) dehydrogenase 4 | 3-hydroxyacyl-CoA dehydrogenase type-2 (Homo sapiens), Q99714 | recombinant HSD17B10, NADH fluorescence kinetic | Potency, µM (titrated, usually from 57.1 µM), without a hit: top-dose activity change, negative = inhibition, hits mostly inhibitors | 75,000 compounds, 7.6% hits | AID 893, 2007;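 also: the protocol describes HADH2 (HSD17B10) and not the HSD17B4 of the title; potency is read from the fitted curve at half-maximal effect; % is scaled to controls: 0 for no effect and ±100 for the full control effect; nearly all actives have a fitted effect of over 70% in size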
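His-tagged E. coli-expressed HADH2 at 20 nM in 100 mM Tris-HCl pH 9.0 with 0.01 % Tween-20, preincubated 15 min with compound at room temperature. Reaction with 1 mM NAD+ and 90 uM beta-hydroxybutyryl coenzyme A; NADH fluorescence (360/450 nm) read kinetically over 4 min, last minus first point.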
A350 fluor – qHTS Assay for Spectroscopic Profiling in A350 Spectral Region; Compound autofluorescence, 340/450 nm, Alexa 350 dye-equivalents; active compounds read high; max dye-equivalent concentration, M; 59,000 compounds, 11% hits; AID 590, 2007; in the data active = max dye-equivalent concentration above about 10 nM; inconclusive = mostly about 1.1 nM to 9.6 nM
4-MU autofl – qHTS Assay for Spectroscopic Profiling in 4-MU Spectral Region. max dye-equivalent concentration, M. compound autofluorescence, 340/450 nm, 4-MU equivalents; active compounds read high. 59,000 compounds, 11% hits; in the data active = max dye-equivalent concentration above about 10 nM; inconclusive = mostly about 1.1 nM to 9.6 nM
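Compounds in 100 mM Tris, pH 8.0, sat 15 min at room temperature before fluorescence was read at 340 nm excitation/450 nm emission; a per-plate six-point 4-MU standard curve converted signals to dye-equivalent concentration at each compound concentration.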
An asterisk follows results filed as active; i = inactive; u = inconclusive; x = no result shown; [ ] = dose if it differs, or a comment. Unless noted, calls follow the shape of the dose curve; as a rule, active = well fitted curve in the direction sought with a large enough effect; inconclusive = small, poorly fitted or top-dose-only effect, or another doubt; inactive = no such curve, though single readings can be large; an effect the other way counts as inactive or inconclusive.

SMILES	AID923	CRE Fsk mod	HADH2 inhib	HSD17B inhib	A350 fluor	4-MU autofl
CCOC(=O)c1oc2ccccc2c1NC(=O)COc1cccc(OC)c1	-0.6%	7.6%	u	-25.6%	3.01e-08M*	3.01e-08M*
CCOc1ccc(C2C(C#N)=C(N)SC(N)=C2C#N)cc1OC	x	x	x	x	u	i
O=C(c1cn(-c2ccccc2)nc1-c1ccncc1)N1CCCCC1	-3.3%	-2.1%	u	25.1µM*	i	i
COC(=O)NC(c1cccc(F)c1)C(C(C)=O)C(=O)OC (stereo unspecified)	5.1%[11.5 µM]	x	13.6%[11.4 µM]	2.9%[11.4 µM]	x	x
N=c1c2c3c(sc2ncn1CCN1CCOCC1)CCCC3	-1.1%	19.3%	8.0%	-17.9%	i	i
CCOC(=O)c1oc2ccccc2c1NC(=O)c1ccccc1OC	-0.6%	2µM*	31.6µM*	u	3.25e-08M*	3.2e-08M*
CCC(C)OC(=O)c1[nH]c2c(c1C)C(=O)CC(c1ccc(N(C)C)cc1)C2 (stereo unspecified)	3.3%	u	15.1%	-2.8%	x	x
c1cc2c3c(c1)c1c(n3CCNC2)CCCC1	-2.0%	u	u	31.6µM*	x	x
O=C(Nc1cccc(F)c1)N1CC2(CCN(C(=O)c3ccncc3)CC2)C1	7.9%	-0.9%	10.2%	6.5%	i	i
O=S(=O)(Nc1nc(CN2CCOCC2)nc2sc3c(c12)CCCC3)c1cc(F)ccc1F	3.7%	u	-13.9%	u	1.99e-08M*	1.94e-08M*
N#CC1=C(N)SC(N)=C(C#N)C1c1ccc(C(F)(F)F)cc1	3.2%	-9.1%	31.6µM*	25.1µM*	i	i
Cc1cccc(-n2cnc3c(c2=O)c2nc4ccccc4nc2n3Cc2ccco2)c1	9.1%	u	93.7%	31.6µM*	3.15e-07M*	2.04e-07M*
CCCN1C(=O)c2ccccc2NC1c1ccc(OC)cc1OC (stereo unspecified)	7.4%	u	31.6µM*	25.1µM*	9.9e-07M*	8.55e-07M*
COc1ccc(C2CC(=O)N3CN(c4ccc(C)c(Cl)c4)CSC3=C2C#N)cc1 (stereo unspecified)	0.8%	-2.6%	1.58µM*	31.6µM*	x	x
CC1CCCCC1NC(=O)CN1CCC(O)(c2ccc(F)cc2)CC1 (stereo unspecified)	-0.7%	-2.9%	-4.3%	5.1%	i	i
Cc1cc2cc(C(c3nnnn3Cc3ccco3)N3CCc4ccccc4C3)c(=O)[nH]c2cc1C (stereo unspecified)	10.9%	-19.2%	-14.2%	u	1.05e-08M*	1.03e-08M*
CCOC(=O)CC(=O)CSc1ccc2nnc(-c3cccc(F)c3)n2n1	-0.8%	u	-12.8%	u	u	u
CC(C)CC(=O)N1CCN(C(=O)CCC2CCCC2)CC1	-0.2%	1.8%	17.9%	5.8%	x	x
O=S1(=O)N[C@H]2CC[C@@H]3NS(=O)(=O)N[C@H]4CC[C@H](N1)N4S(=O)(=O)N23	-1.3%[11.5 µM]	-2.8%[7.6 µM]	-10.5%[11.4 µM]	-6.9%[11.4 µM]	i	i
CCCn1c(SCC(=O)NC(C)(C)C)nnc1C(C)C	-0.2%	4.1%	-8.6%	4.6%	i	i
O=C(c1cn(-c2ccccc2)nc1-c1ccc(F)cc1)N1CCOCC1	2.1%	-3.4%	6.3%	7.8%	x	x
N#CC1=C(N)SC(N)=C(C#N)C1c1cccc(Oc2ccccc2)c1	-1.5%	u	2µM*	u	x	x
Cc1ccccc1-c1nc(N2CCOCC2)c2ccccc2n1	-1.0%	u	-14.2%	-6.8%	i	i
COc1cccc(-c2nc(NCCNC(C)=O)c3ccccc3n2)c1	0.2%	u	9.0%	-5.9%	i	i
O=C(c1cc(C(F)(F)F)cc(C(F)(F)F)c1)N1CCC2(CCCN(Cc3ccccc3)C2)CC1	-1.0%	-3.3%	7.6%	-4.1%	i	i

Compound activity (PubChem BioAssay)
